# Assay outcomes from PubChem BioAssay.
# GLP1R ag: qHTS of GLP-1 Receptor Agonists; Potency, µM (series often up to 45.6 µM), actives largely listed as activators; HEK293 GLP-1R CRE-luciferase, luminescence, 4-6 h; cells express a hypersensitive GLP-1R form; 0.007% of 380,000 active; AID 624172, 2012; Glucagon-like peptide 1 receptor (Homo sapiens), P43220
# GLP1R cytotox: qHTS of GLP-1 Receptor Inverse Agonists: Cytotox Screen; HEK293 cAMP-luciferase reporter cells, luminescence, 24 h; Potency, µM (highest dose often 38.3 µM), hits mostly inhibitors; 0.13% of 410,000 active;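 note: loss of luciferase light is scored as toxicity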
#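 1536-well qHTS counterscreen of the MLSMR; 200 cells/uL, 12 h pre-incubation, 23 nL cpd, 24 h at 37 deg C 5% CO2, luciferase detection reagent, 12 min RT, luminescence. Inhibition = undesired.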
# TSHR antag: Antagonists of the Thyroid Stimulating Hormone Receptor: HTS campaign | TSHR-expressing cells, TSH-stimulated cAMP HTRF, 2 h; hits give low values | Thyrotropin receptor (Homo sapiens), P16473 | AID 504810, 2011 | 0.2% of 330,000 active | activity change, negative = inhibition, % at 11.5 µM;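 active = activity change below a set negative limit, meaning inhibition stronger than a set level, cut at about -70% in these data; inconclusive = activity change between two set negative limits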
#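 Read-out is FRET at 665 nm (cryptate excitation 337 nm) from a cryptate-tagged anti-cAMP antibody, competed by cell cAMP against cAMP-d2. Compounds are tested on freshly harvested TSHR cells challenged with 4nM TSH (EC80) for 2 hours at 37 deg C.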
# PTHR1 agonist: qHTS for PTHR1 Agonists: Primary Screen | 0.075% of 410,000 active | Potency, µM (titrated, usually from 115 µM), hits mostly activators | Parathyroid hormone/parathyroid hormone-related peptide receptor (Homo sapiens), Q03431 | HEK293 GP2 PTHR1 cells, GloSensor cAMP luminescence, 1 h; note: nearly all actives have a fitted effect of over 55% in size
# Target sequence (Q03431 whole entry, looked up): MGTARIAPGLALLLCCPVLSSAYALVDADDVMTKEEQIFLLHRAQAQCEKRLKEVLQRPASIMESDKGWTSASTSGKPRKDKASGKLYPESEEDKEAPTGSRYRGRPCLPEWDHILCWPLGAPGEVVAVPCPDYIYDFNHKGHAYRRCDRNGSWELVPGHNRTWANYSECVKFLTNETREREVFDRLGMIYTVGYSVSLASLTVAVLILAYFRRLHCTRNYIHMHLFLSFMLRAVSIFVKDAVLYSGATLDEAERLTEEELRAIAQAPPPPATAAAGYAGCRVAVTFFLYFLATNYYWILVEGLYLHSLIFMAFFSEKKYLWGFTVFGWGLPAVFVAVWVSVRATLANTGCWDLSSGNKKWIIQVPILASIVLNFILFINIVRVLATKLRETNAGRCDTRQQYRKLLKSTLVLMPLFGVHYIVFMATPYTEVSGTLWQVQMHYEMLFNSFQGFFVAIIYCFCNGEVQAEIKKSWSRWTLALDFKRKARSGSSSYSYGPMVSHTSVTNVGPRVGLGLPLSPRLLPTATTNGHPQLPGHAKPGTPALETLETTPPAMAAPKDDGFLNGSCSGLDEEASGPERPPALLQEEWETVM
#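 HEK-293-derived GP2 cells expressing PTHR1 and a GloSensor cAMP reporter, 3,000/well, plated overnight, given luciferin plus IBMX (each 0.5 mM as added) for 1 h at 37 °C, then compound for 1 h at 37 °C. Luminescence was read after 15 min at room temperature.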
# GLP-1R inv ag: qHTS of GLP-1 Receptor Inverse Agonists (Inhibition Mode) | HEK293 GLP-1R CRE-luciferase, luminescence, 24 h; GLP-1R form is constitutively active | Potency, µM (doses to about 38.3 µM), hits mostly inhibitors | 1.6% of 410,000 active | AID 624417, 2012; note: nearly all actives have a fitted effect of over 55% in size
#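 Cells are plated, allowed 12 hours at 37 deg C, then treated with compounds for 24 hr before luciferase detection reagent is added and luminescence is read after 12 min at room temperature. The HEK293 line carries constitutively active GLP-1R with a cAMP-responsive reporter.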
# Hits are given with their value; - = inactive; ? = inconclusive; . = no result given; [ ] = another dose, or the depositor's remark. Rows were chosen to be rich in hits. Some 1.8% of all compounds tested hit in one or more screens of this group. Unless noted, calls come from the whole dose curve; as a rule, active = well fitted curve in the direction sought with a large enough effect; inconclusive = small, poorly fitted or top-dose-only effect, or another doubt; inactive = no such curve, though single readings can be large; an effect the other way counts as inactive or inconclusive.
SMILES,GLP1R ag,GLP1R cytotox,TSHR antag,PTHR1 agonist,GLP-1R inv ag
COc1ccc(N(CCC(=O)Nc2ccccc2F)S(=O)(=O)c2ccc(C)cc2C)cc1,-,-,-,-,10µM
[2H]c1c([2H])c([2H])c2c([nH]c(=S)n2C2CCN(CCCC(=O)c3ccc(F)cc3)CC2)c1[2H],-,.,.,.,.
COc1ccc(NC(=S)NC(NC(=O)c2cccc(Cl)c2)C(Cl)(Cl)Cl)c([N+](=O)[O-])c1 (centres undefined),-,-,-,-,?
c1ccc(CNc2nc(N3CCN(Cc4ccccc4)CC3)nc3ccccc23)cc1,-,-,-,-,4µM
CCOc1ccccc1NC(=O)n1ncc2cc(Cl)ccc21,.,-,.,-,-
O=C1C2C3C=CC(C3)C2C(=O)N1c1ccc(N2CCN(c3ccccn3)CC2)c([N+](=O)[O-])c1 (centres undefined),-,-,-,-,2.8µM
COc1ccc(CN(C(=O)c2cnccn2)C(C(=O)Nc2ccc(F)cc2)c2ccccc2)cc1 (centres undefined),-,-,-,-,5.6µM
COc1ccc(NC(=O)c2ccc(OC(=S)N(C)c3ccc(OC)cc3)cc2)cc1,-,-,-,-,-
CC1CCN(CCCNC(=O)CN2C(=O)CSc3ccc(S(=O)(=O)N4CCC(C)CC4)cc32)CC1,-,-,-,-,?
CC(=O)N(CCC(c1ccccc1)c1ccco1)Cc1cccs1 (centres undefined),-,-,-91,-,?
O=C(CN1C(=O)C2(SCC(=O)N2c2ccccc2)c2ccccc21)NCc1ccccc1Cl (centres undefined),-,-,.,-,-
N#CCSc1nc2c(c(=O)n1Cc1ccco1)C1(CCCC1)Cc1ccccc1-2,-,-,-,-,5.6µM
Cc1ccc(-c2csc(-c3cc4c([nH]c3=O)CC(c3ccccc3)CC4=O)n2)cc1 (centres undefined),.,-,.,-,?
CCOC(=O)c1noc2nc(C)n(CC(=O)Nc3cccc(OC)c3)c(=O)c12,.,-,.,-,-
C=CCc1cc(Cl)ccc1OCCOCCN(C)C,-,-,-,-,7.1µM
COc1ccc(C)cc1NC(=O)C1CCN(S(=O)(=O)c2cc(Br)cc3c2N(C(C)=O)CC3)CC1,.,-,.,-,-
COc1ccc([C@@H]2CC=C(C(=O)O)[C@H](c3cccc(Cl)c3)N2S(=O)(=O)c2ccccc2C)cc1,-,-,-,-,?
CCOC(=O)c1[nH]c2ccc(C)cc2c1NC(=O)CN1CCCCC1,-,-,-,-,?
CC(C)(C)c1ccc(C(=O)NCC(c2cccs2)S(=O)(=O)c2ccc(F)cc2)cc1 (centres undefined),.,-,.,-,4.5µM
CCCCCCSc1ccc(-c2nc3ccc(C)cn3c2NCCCC)cc1OC,-,-,.,-,?
Cc1ccc(OCCOC(=O)c2cc(S(=O)(=O)N3CCCCC3)ccc2N2CCOCC2)cc1,-,?,-,-,-
Cc1ccccc1OCCC(=O)Nc1ccc(S(=O)(=O)N(C)C2CCN(C)CC2)cc1,-,-,-,-,?
O=C(CSc1nnc(Cc2cccs2)n1-c1ccccc1)NC1CCCCC1,-,-,-,-,1.4µM
COc1ccc(CCC(=O)NCc2ccc3c(c2)CCN3C(=O)c2ccc(C)cc2)cc1,.,-,.,-,-
CN(CCC#N)c1ccc(C=C(C#N)c2ccc(Br)cc2)cc1,-,?,.,-,10µM
SMILES,GLP1R ag,GLP1R cytotox,TSHR antag,PTHR1 agonist,GLP-1R inv ag
CN(CC(=O)NC(=O)NCc1ccccc1)CC(=O)Nc1ccc(Cl)c(C(F)(F)F)c1,-,-,-,-,7.9µM
O=C(OCCOc1ccc(Cl)cc1)c1cc(S(=O)(=O)N2CCCCC2)ccc1N1CCOCC1,-,-,.,-,10µM
OCc1cccc(-c2cnc3c(Nc4cccc(OC(F)(F)C(F)F)c4)nccn23)c1,-,-,.,-,13µM
OC(CNCCc1ccccc1)COc1ccc(OCC(O)CNCCc2ccccc2)cc1 (centres undefined),-,?,-,-,?
CCn1cc(CCCC(=O)NCc2cccc(OC)c2)c2ccccc21,-,-,-,-,10µM
Cc1ccc(-c2nc3ccccc3c(=O)n2Cc2ccccc2)cc1,-,-,-,-,3.5µM
O=C(CSc1nnc(Cc2cccs2)n1Cc1ccco1)Nc1ccc(Br)cc1,-,-,-,-,3.55µM
CCOC(=O)c1ccc(NC(=O)CC2C(=O)N(c3ccc(F)cc3)C(=O)N2Cc2ccc(C)cc2)cc1 (centres undefined),.,-,.,-,?
COCCNC(=O)CSc1nc2ccccc2nc1Cc1ccc(C)cc1,-,-,.,-,-
COc1ccc(-c2nc3ccccc3c(C(=O)Nc3ccc(S(=O)(=O)Nc4cc(C)on4)cc3)c2C)cc1,-,-,-,-,5µM
CCOC(=O)c1nc2sc3c(c2c(=O)n1C(C)C(=O)OCC)CCCC3 (centres undefined),-,-,-,-,1.3µM
COC(=O)[C@@]12C[C@@H](CC(=O)NCC34CC5CC(CC(C5)C3)C4)C(=O)N(Cc3ccco3)C1=CCC(C)(C)C2,.,-,.,-,10µM
CC(C)Oc1ccc(CN2CCCC(CO)(Cc3ccc(F)cc3)C2)cc1 (centres undefined),-,-,-,-,11µM
Cc1nc2sccn2c(=O)c1S(=O)(=O)NCC1CCN(Cc2ccc(Cl)cc2)CC1,-,-,.,-,10µM
O=C(Nc1cccc(Cl)c1)C1=Cc2cc(Cl)ccc2OC1,-,-,-,-,10µM
CCC(C)NC(=O)CN1C(=O)CSc2ccc(S(=O)(=O)N3CCCC3)cc21 (centres undefined),-,-,-125,-,-
COc1ccc(CCN(C(=O)C(F)(F)F)C(C(=O)NC2CCCCC2)c2cccs2)cc1 (centres undefined),-,-,-,-,6.3µM
COc1cccc(CNC(=O)c2cccnc2Sc2ccccc2)c1,?,-,-,-,-
O=C(N/N=C/c1ccccn1)c1cc(C2CC2)nc2ccccc12,-,-,-,-,-
Cc1nn(C(C)C)c(C)c1CN1CCC(C(=O)Nc2cccc(-c3cccc(F)c3)c2)CC1,-,?,-,-,5µM
CCC(Cc1ccccc1)NC(=O)CN1C(=O)COc2ccc(S(=O)(=O)N3CCCCCC3)cc21 (centres undefined),-,-,.,?,-
O=C(NCCOc1ccc(F)cc1)c1ccccc1SCc1ccccc1,-,-,-,-,?
CC(C)N(CCNCC(O)COc1ccc(C(C)(C)c2ccccc2)cc1)C(C)C (centres undefined),-,?,-,-,4µM
